TDP1 cell CPT: growth inhibition of DT40 Tdp1-/-;hTDP1 cells with camptothecin (screen for TDP1 inhibitors); chicken DT40 Tdp1-/-;hTDP1 cells + 20 nM CPT, ATP luminescence, 48 h; Potency, µM (highest dose often 46.2 µM), inactives show at the top dose activity change, negative = growth inhibition, actives largely listed as inhibitors; 420,000 compounds, 12% hits; AID 686979; also: potency is read from the fitted curve at half-maximal effect; % is scaled to controls: 0 for no effect and ±100 for the full control effect; nearly all actives have a fitted effect of over 55% in size
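Chicken DT40 Tdp1-/- cells stably complemented with human TDP1 were seeded at 400 cells/well in medium containing 20 nM camptothecin, exposed to pin-transferred compounds, and grown at 37 °C for at least 48 hr. Viability was read as ATP luminescence.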
TGFb inhibitor: blocks TGF-b signaling; HepG2 CAGA-GFP TGF-b/SMAD3 reporter, GFP fluorescence, 18 h; TGF-beta stimulated, 500 pg/mL final; Potency, µM (titrated, usually from 46.1 µM), for the others: top-dose activity, negative = inhibition, hits mostly inhibitors; AID 588855; 410,000 compounds, 1.2% hits; also: potency is read from the fitted curve at half-maximal effect; % is scaled to controls: 0 for no effect and ±100 for the full control effect; nearly all actives have a fitted effect of over 65% in size
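Read-out: total well GFP (ex488/em500-530) summed from mean per-cell fluorescence. Cells: HEPG2 CAGA-GFP, 1% FBS DMEM, 18 h at 37 degrees C with 500 pg/mL final TGF-beta. Unstimulated wells served as the full-inhibition control; stimulated DMSO wells = 0%.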
IL-1B inflam inh: blocks inflammasome-driven IL-1 beta release. THP-1 LPS/ATP IL-1B secretion, AlphaLISA, 16 h; stronger effect = lower value. 360,000 compounds, 4.7% hits. activity change, % at 57.5 µM; in the data active = activity change below about -50%; inconclusive = mostly about -30% to -49%; also: % is scaled to controls: 0 for no effect and ±100 for the full control effect
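Secreted IL-1B measured by AlphaLISA bead assay after 16 h compound exposure of THP-1 cells; compounds (final up to 57.5 uM) added 1 h before LPS (250 ng/mL) and ATP (1.25 mM) stimulation; lower signal means less secretion.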
HepG2 viability: counter-screen for TGF-b inhibitors: cytotoxicity in HepG2 cells; Potency, µM (series often up to 46.1 µM), inactives show top-dose activity change, negative = cytotoxicity, usual class: cytotoxic; 410,000 compounds, 0.76% hits; HepG2 CAGA-GFP viability, ATP luminescence, 18 h; also: potency is read from the fitted curve at half-maximal effect
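HepG2 CAGA-GFP cells (1000/well, DMEM with 1% FBS) received compound, then TGF-beta at 500 pg/mL final, and were incubated 18 hours at 37 degrees C. Viability was read by CellTiter-Glo luminescence. Media-only wells were set as complete cell-killing and DMSO as no toxicity.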
DT40 TDP1 no CPT: qHTS for Inhibitors of human tyrosyl-DNA phosphodiesterase 1 (TDP1): qHTS in cells in absence of CPT; DT40 Tdp1-/- hTDP1 cells, no CPT, ATP luminescence, 48 h; 420,000 compounds, 15% hits; Potency, µM (doses to about 46.2 µM), for inactives: at the highest dose activity change, negative = growth inhibition, actives largely listed as inhibitors; also: potency is read from the fitted curve at half-maximal effect; % is scaled to controls: 0 for no effect and ±100 for the full control effect; nearly all actives have a fitted effect of over 55% in size
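A cellular qHTS used chicken DT40 cells lacking endogenous Tdp1 but carrying stably transfected human TDP1. Compounds were applied without camptothecin, and cell growth kinetics were judged by ATP-dependent luminescence after ≥48 hr.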
ASM inhibitor: inhibitors of human secretory acid sphingomyelinase | P17405 | placental ASM, HMU-PC fluorogenic substrate, 60 min | Potency, µM (highest dose often 57.5 µM), without a hit: at the highest dose activity change, negative = inhibition, hits mostly inhibitors | 340,000 compounds, 0.006% hits | AID 504937; also: potency is read from the fitted curve at half-maximal effect
Target sequence (P17405 47-631 limits assumed): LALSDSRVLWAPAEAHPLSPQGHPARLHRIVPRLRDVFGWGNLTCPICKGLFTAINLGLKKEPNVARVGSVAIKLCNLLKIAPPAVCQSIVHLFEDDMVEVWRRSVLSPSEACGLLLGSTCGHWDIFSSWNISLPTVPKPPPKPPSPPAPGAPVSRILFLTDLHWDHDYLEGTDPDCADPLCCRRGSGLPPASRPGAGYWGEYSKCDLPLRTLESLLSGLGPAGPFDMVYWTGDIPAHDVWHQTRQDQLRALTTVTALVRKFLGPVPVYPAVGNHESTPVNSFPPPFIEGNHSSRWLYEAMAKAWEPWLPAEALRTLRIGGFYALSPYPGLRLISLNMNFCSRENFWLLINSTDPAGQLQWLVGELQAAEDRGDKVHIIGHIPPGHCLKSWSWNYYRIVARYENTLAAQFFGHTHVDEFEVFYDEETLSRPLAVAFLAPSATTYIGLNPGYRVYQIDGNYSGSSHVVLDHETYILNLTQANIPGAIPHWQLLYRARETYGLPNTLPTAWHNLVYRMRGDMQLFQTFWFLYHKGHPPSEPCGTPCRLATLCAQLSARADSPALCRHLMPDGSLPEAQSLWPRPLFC
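Human placenta-derived ASM enzyme was preincubated with compound for 10 minutes at room temperature, then given fluorogenic substrate HMU-PC0 (9 uM final) for 60 minutes at 37 °C; a pH 10 stop preceded fluorescence reading at Ex 386/Em 447 nm.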
The depositor's hits bear a star; ? = inconclusive; . = not tested or not shown. Hits are enriched below; roughly 19% of the tested compounds scored in any of these assays. Unless noted, calls follow the shape of the dose curve; as a rule, active = well fitted curve in the direction sought with a large enough effect; inconclusive = small, poorly fitted or top-dose-only effect, or another doubt; inactive = no such curve, though single readings can be large; an effect the other way counts as inactive or inconclusive.

SMILES | TDP1 cell CPT | TGFb inhibitor | IL-1B inflam inh | HepG2 viability | DT40 TDP1 no CPT | ASM inhibitor
Cc1cccc(-c2c3c(=O)n(C)c(=O)n(C)c3c3nnc4ccccc4n23)c1 | ? | -9% | 12 | -3% | 6.5µM* | 1%
COc1cccc(C(=O)NN2c3ccccc3CCc3ccccc32)c1 | 21µM* | ? | 9 | -6% | 10µM* | 7%
CC1CCCCC12NC(=O)N(CC(=O)Nc1ccc(N3CCCCC3)cc1)C2=O (stereo unspecified) | ? | 2% | -5 | -17% | ? | -6%
C#CCOc1ccc(C(=O)N(C)c2ccccc2I)cc1 | . | 1% | . | 8% | . | .
CCC(=O)N1CCc2cc(CNC(=O)Nc3cc(C)ccc3C)ccc21 | -4% | -13% | . | -5% | -1% | .
CCOC(=O)C1=C(C)NC(C)=C(C(=O)OCC)C1C(=O)OCC(=O)NCc1ccco1 | -55% | 2% | 29 | 8% | 21µM* | 138%
Cc1ccc(O)c(NC(=O)c2cc(-c3cccs3)on2)c1 | 3% | 6% | -67* | 1% | -25% | -4%
COc1ccc(Cn2c(=O)c3cccnc3n(CC(=O)Nc3c(C)cc(C)cc3C)c2=O)cc1 | ? | 7% | . | 3% | ? | .
O=C(N/N=C/c1ccc(Cl)cc1)Nc1ccccc1 | ? | -3% | -16 | -30% | 8.2µM* | -2%
O=c1c2cc3c(cc2nc2sc(Nc4ccccc4)nn12)OCO3 | 3% | 20% | . | -12% | ? | .
CCc1ccc(NC(=O)CSc2nnc(-c3ccc(N)cc3)n2C)cc1 | -10% | 1% | . | -1% | ? | .
CCCNC(=O)C1(C)CCCN(Cc2cccc3ccccc23)C1 (stereo unspecified) | ? | -6% | -18 | -22% | ? | .
CCOC(=O)C1(Cc2cccc(Cl)c2)CCCN(C(=O)c2ccoc2C)C1 (stereo unspecified) | 21µM* | -11% | -101* | -6% | 18µM* | 3%
COc1cc(OC)c(NC(=O)Nc2ccc3c(c2)N(C)C(=O)c2ccccc2S3)cc1Cl | 5.8µM* | ? | . | 2% | 5.8µM* | .
COc1ccc(-c2csc(NC(=O)c3ccc(OCC(=O)N4CCOCC4)c(OC)c3)n2)cc1OC | 16µM* | 0% | -94* | -21% | 15µM* | -16%
COc1cnc(-c2ccccn2)nc1Sc1ccccc1 | 1.5µM* | -19% | 49 | -9% | 1µM* | -1%
CCc1c(C)nc2ncnn2c1N1CCC(C(=O)NCc2cccs2)CC1 | 23µM* | -11% | 31 | -5% | ? | 0%
Cc1nnc(SCc2nc(-c3ccc(Cl)cc3)no2)n1-c1ccc(F)cc1 | ? | -14% | . | -41% | 26µM* | .
Cc1cnc(SCC2CCCO2)nc1C1CCCN(C(=O)C2=NNC(=O)CC2)C1 (stereo unspecified) | -2% | . | . | . | -4% | .
Cn1ncc2c(N3CCN(c4cccc(Cl)c4)CC3)ncnc21 | ? | 1% | . | -5% | 5.8µM* | .
Cn1c(NCc2ccccc2F)nc2cc(-c3cccc(C(F)(F)F)c3)sc2c1=O | 13µM* | 5% | 26 | -14% | 15µM* | .
Cc1noc2ncnc(NCc3ccc(Cl)cc3)c12 | 13µM* | -24% | . | -44% | 16µM* | .

Assay outcomes (PubChem)
